Source: PubChem BioAssay (NCATS)
Results filed as inconclusive are left out. Activity calls are given as the source filed them. Calls follow the shape of the dose curve; as a rule, active = well fitted inhibition curve with a large enough effect; inconclusive = small, poorly fitted or top-dose-only effect; inactive = flat fitted curve, though single readings scatter.

Experiment: P-glycoprotein substrates identified in KB-8-5-11 adenocarcinoma cell line, qHTS therapeutic library screen (AID 1346987); also: nearly all actives have a fitted effect of over 65% in size
Settings: KB-8-5-11 (P-gp overexpressing) viability, CellTiter-Glo, 72 h; series mostly up to 44.5 µM; activity change, negative = cytotoxicity: at the top concentration
Method in brief: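 Human cervical adenocarcinoma KB-8-5-11 cells, selected in colchicine to over-express P-gp and assayed without it, were exposed for 72 h to titrated compounds. An ATP-based luminescent viability signal gave AC50.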
% is scaled to controls: 0 for no effect and ±100 for the full control effect.

Compound | outcome | activity change, negative = cytotoxicity | Potency
Oc1ccc([C@H]2COc3cc(O)ccc3C2)cc1 | inactive |  | 
NC(=O)c1cccc(-c2cc(O)cc(OC(=O)NC3CCCCC3)c2)c1 | inactive [at 17.3 µM] |  | 
C=C1CC[C@H]2[C@@H](/C=C(\C)C(=O)[C@@]3(OC(C)=O)C[C@H](C)[C@H](OC(C)=O)[C@@H]3[C@H]1OC(C)=O)C2(C)C |  | -1.45% [at 17.3 µM] (inactive) | 
CC(C)c1cc2c(c(O)c1O[C@@H]1O[C@H](CO)[C@@H](O)[C@H](O)[C@H]1O)CC1(O)CCC(O)C(C)(C)C1CC2 (stereo not given in full) |  | 8.06% [at 17.3 µM] (inactive) | 
COc1cc2c(cc1OC)CN(C(=O)[C@@H](NCc1ccncc1)C(C)(C)C)CC2 |  | 0.391% (inactive) | 
CC1CCC2C(C)(C)C(O)CCC2(C)C12Cc1c(O)cc3c(c1O2)C(N)=NC3 (stereo not given) |  | 6.93% (inactive) | 
C[C@@H]1O[C@@H](O[C@H]2[C@H](O[C@H]3CC[C@@]4(C)C(CC[C@]5(C)C4CC=C4[C@@H]6CC(C)(C)CC[C@]6(C(=O)O)CC[C@]45C)[C@]3(C)CO)OC[C@H](O)[C@@H]2O)[C@H](O)[C@H](O[C@@H]2OC[C@@H](O)[C@H](O)[C@H]2O)[C@H]1O (stereo not given in full) |  | -3.86% [at 9.29 µM] (inactive) | 
CCNC(=O)[C@H]1O[C@H](n2cnc3c(NCC(c4ccccc4)c4ccccc4)nc(C(=O)NCCNC(=O)NC4CCN(c5ccccn5)CC4)nc32)[C@H](O)[C@@H]1O | inactive |  | 
CCOc1c2c(c(OCC)c3ccccc13)C(=O)N(c1ccc(CC(=O)NS(=O)(=O)c3ccccc3)cc1)C2 | inactive |  | 
CC(=O)c1c(C)cc(O)cc1O[C@@H]1O[C@H](CO)[C@@H](O)[C@H](O)[C@H]1O |  | 7.01% (inactive) | 
O=C(O)CCc1cc2ccoc2cc1O[C@@H]1O[C@H](CO[C@@H]2OC[C@](O)(CO)[C@H]2O)[C@@H](O)[C@H](O)[C@H]1O |  | 2.92% [at 17.3 µM] (inactive) | 
CC1=CC(=O)C2C(C)(C)CCCC2(C)C12CCC1(COC(=O)C1)O2 (stereo not given) |  | 2.44% (inactive) | 
C[C@@]12C[C@]3(O)O[C@H](O1)[C@]1(COC(=O)c4ccccc4)[C@H]3C[C@@]12O[C@@H]1O[C@H](COC(=O)c2ccccc2)[C@@H](O)[C@H](O)[C@H]1O | inactive [at 17.3 µM] |  | 
C[C@@H]1C(=O)O[C@H]2[C@H]1CC[C@@]1(C)C(=O)C=C[C@](C)(O)[C@H]21 | inactive |  | 
CCCCC(CC)COC(=O)CC(C(=O)OCC(CC)CCCC)S(=O)(=O)O (stereo not given) |  |  | inactive
C=C1C[C@@]23CC[C@@H]4[C@](C)(C(=O)O)CCC[C@@]4(C)C2=CC[C@H]1C3 | inactive |  | 
O=C(CCCCc1ccc2ccccc2c1)C(F)(F)F |  | 1.14% [at 93.4 µM] (inactive) | 
CC(C)C(=O)O[C@@H]1[C@@H](O)[C@@H](O[C@H]2O[C@H](CO)[C@@H](O)[C@H](O)[C@H]2O)O[C@H](CO)[C@H]1O |  | 5.88% [at 17.3 µM] (inactive) | 
CC(=O)OC[C@@]12[C@H](O)C[C@@H](C)[C@]3(C[C@@H](c4ccoc4)OC3=O)[C@H]1C[C@H](O)C[C@]21CO1 |  | 5.35% [at 17.3 µM] (inactive) | 
C[C@H]1[C@H](C)CC[C@]2(C(=O)O)CC[C@]3(C)C(=CC[C@@H]4[C@@]5(C)C[C@@H](O)[C@H](O)[C@@](C)(CO)[C@@H]5CC[C@]43C)[C@H]12 | inactive |  | 
CCCCN(CCCC)C(=O)CN1C[C@H](c2ccc3c(c2)OCO3)[C@@H](C(=O)O)[C@@H]1c1ccc(OC)cc1 |  | 6.6% (inactive) | 
CC1=C2[C@@H]([C@H](C)CC[C@H]2/C=C(\C)C(=O)O)[C@H](O)C1 |  | 9.08% (inactive) | 
CC(C)NCC1CCc2cc(CO)c([N+](=O)[O-])cc2N1 (stereo not given) |  | -0.942% [at 17.3 µM] (inactive) | 
COc1ccc([C@H]2Cc3cccc(O)c3C(=O)O2)cc1 |  | -3.39% (inactive) | 
CC1=CC(=O)CC(C)(C)C1(O)CCC(C)O (stereo not given) | inactive |  | 
